Bioassay records from PubChem.
Myeloid diff 2: promotes myeloid progenitor differentiation | ER-HoxA9 myeloid progenitors, lysozyme-GFP differentiation, flow cytometry | calls only at 10 µM | actives 1% (n = 360,000) | AID 624256;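 active = normalized GFP-positive differentiation at or above the plate's own cutoff, the solvent-only control mean plus 3 SD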;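 note: cells exposed to compound for four days before flow analysis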
DAGLB inh: blocks human DAGLB lipase activity; actives 0.059% (n = 340,000); AID 504411; inhibition, % at 5.17 µM; HEK293T DAGLB membrane lysate, EnzChek fluorogenic substrate; in the data active = inhibition above about 34%;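 note: 0% = enzyme with vehicle and 100% = wells lacking enzyme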
H9c2 protect: modulators protecting cardiomyocytes from myocardial damage | H9c2 cardiomyocytes, H2O2 injury protection, ATPLite, 2 h | protection from H2O2 cell death, % at 20 µM | actives 0.63% (n = 360,000) | AID 588492;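 active = compounds giving at least 50% protection of heart cells from peroxide-induced death in the single-dose screen, raw or plate-pattern-corrected value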;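 note: 0% = DMSO wells with peroxide and 100% = DMSO wells without peroxide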
Rtt109 Vps75: blocks Candida albicans Rtt109/Vps75 acetyltransferase activity. actives 0.16% (n = 330,000). Q5AAJ8. inhibition, % at 34.9 µM. purified Rtt109/Vps75, ThioGlo CoA-SH fluorescence, 4 h;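 active = inhibition of at least 50% in every replicate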
ABHD5-PLIN5 inh: blocks binding of human ABHD5 to perilipin-5; Q00G26+Q8WTS1; Split G. princeps luciferase complementation, luminescence, 4 h; inhibition, % at 4 µM; actives 0.78% (n = 360,000);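 active = inhibition above the mean inhibition across every tested compound plus 3 SD, cut at about 22% in these data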;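 note: 0% = DMSO only wells and the 100% control is not disclosed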
sPLA2-III inh: Inhibits HGIII-sPLA2 liposome hydrolysis, primary screen | QFRET BODIPY PC-A2 liposome hydrolysis, fluorescence | Q9NZ20 | inhibition, % at 12.2 µM | actives 0.56% (n = 370,000) | AID 743126;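 active = inhibition above mean plus 3 SD of compounds lying within the high and low control bounds, cut at about 19% in these data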;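 note: 0% = median of test compound wells and 100% = no enzyme DMSO wells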
ABHD5 PLIN5 conf: confirmation of human ABHD5-PLIN5 interaction inhibitors. biochemical ABHD5-PLIN5 interaction, luminescence. actives 67% (n = 2,200). shares compounds with ABHD5-PLIN5 inh. inhibition, % at 4 µM; in the data active = inhibition above about 23%;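 note: 0% = DMSO vehicle wells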
HNF4 counter: counter-screen for ABHD5-PLIN5 inhibitors: HNF4 split-luciferase. HNF4 dimerization, luminescence, biochemical. shares compounds with ABHD5-PLIN5 inh. actives 77% (n = 2,200). inhibition, % at 4 µM;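 active = mean inhibition across replicate wells exceeding the computed hit threshold, cut at about 13% in these data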;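 note: light from luciferase halves that rejoin when HNF4 fusion proteins dimerize; 0% = DMSO only wells and the 100% control is not given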
Target sequence (P41235 whole entry, looked up, the tested form may be a part): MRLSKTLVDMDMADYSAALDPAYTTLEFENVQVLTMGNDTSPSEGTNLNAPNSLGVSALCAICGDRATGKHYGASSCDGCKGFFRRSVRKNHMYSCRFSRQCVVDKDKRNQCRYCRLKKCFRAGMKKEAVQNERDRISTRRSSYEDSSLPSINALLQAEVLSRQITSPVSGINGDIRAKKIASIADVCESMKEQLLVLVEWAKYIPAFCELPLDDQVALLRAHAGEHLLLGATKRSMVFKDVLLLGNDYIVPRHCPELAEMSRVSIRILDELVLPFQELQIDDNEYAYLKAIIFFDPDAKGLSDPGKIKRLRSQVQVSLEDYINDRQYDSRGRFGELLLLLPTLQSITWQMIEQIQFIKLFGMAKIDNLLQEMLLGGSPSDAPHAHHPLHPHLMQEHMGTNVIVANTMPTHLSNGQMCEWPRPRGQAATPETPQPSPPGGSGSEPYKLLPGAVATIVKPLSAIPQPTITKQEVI
* = called active by the depositor; i = inactive; ? = inconclusive; nt = no result given. This is a sample that favours compounds with a hit; in the whole collection about 2.9% have one here.

SMILES	Myeloid diff 2	DAGLB inh	H9c2 protect	Rtt109 Vps75	ABHD5-PLIN5 inh	sPLA2-III inh	ABHD5 PLIN5 conf	HNF4 counter
CC1CC(C)CN(C(=O)CN2C(=O)NC(c3ccccc3)(c3ccccc3)C2=O)C1 (stereo unspecified)	i	0.5	0.3	-6.3	34.3*	1.0	2.8	3.3
COc1cc(/C=C2\SC(=S)N(Nc3ccccc3)C2=O)ccc1O	i	5.2	-18.7	8.5	6.9	-16.5	nt	nt
O=C(CSc1nnc(-c2cnccn2)n1Cc1ccco1)c1ccc2ccccc2c1	i	2.8	-3.6	4.2	37.0*	-30.8	16.1	26.7*
Cc1ccc(-c2cc(-c3ccccc3)[nH]c(=S)c2C#N)cc1	i	-1.0	0.2	8.3	15.9	4.2	nt	nt
O=C(NCc1ccccc1)NC1(C(=O)N2CCCC2)CCCCC1	i	0.8	3.6	-6.5	1.0	4.1	nt	nt
Cc1cn(CC(=O)NCc2ccccn2)c(=O)[nH]c1=O	i	-0.8	9.5	5.4	8.6	1.0	nt	nt
CCN1/C(=C2\SC(=S)N(Cc3ccccc3)C2=O)Sc2ccccc21	i	-1.4	-1.2	-0.5	5.3	-0.9	nt	nt
Cc1c(N2C(=O)CSC2c2ccccc2)c(=O)n(-c2ccccc2)n1C (stereo unspecified)	i	-2.1	5.4	-5.4	1.4	4.8	nt	nt
CCN(CC)CCCNc1nc2cc(OC)c(OC)cc2c2nc(-c3ccccc3)nn12	i	-2.1	-2.0	0.8	16.3	-3.5	nt	nt
CC1=NOC(=O)/C1=C\c1ccc(-c2cc(Cl)ccc2Cl)o1	i	6.8	-38.9	-9.4	39.3*	9.2	85.3*	86.0*
COc1cccc(/C=C/C(=O)c2cccc([N+](=O)[O-])c2)c1	i	0.5	-13.8	2.1	64.4*	-2.3	97.0*	97.2*
CC(=O)C1=C(c2cccc([N+](=O)[O-])c2)N(C(C)=O)n2c(C)nnc2S1	i	-16.1	-18.2	28.3	61.4*	10.3	82.5*	47.3*
C(=C\c1ccccc1)/CSc1nnc(-c2cnccn2)n1Cc1ccco1	i	0.3	3.3	3.0	36.6*	-3.9	18.6	28.6*
CC(=O)Nc1cccc(C(=O)/C=C/c2ccc(Br)cc2)c1	?	6.4	-26.9	14.5	78.9*	-9.1	94.5*	88.2*
O=C(NNC(=O)c1ccc(-n2cncn2)c([N+](=O)[O-])c1)c1ccc(Cl)cc1	i	-1.6	16.9	11.1	8.3	2.6	nt	nt
COc1ccc(CNC(=O)c2nc(S(=O)(=O)Cc3ccccc3)ncc2Cl)cc1	?	0.8	-18.4	?	41.0*	3.8	89.1*	103.0*
Cc1cc(NC(=O)c2cnn3c(C(F)F)cc(-c4ccccc4)nc23)no1	i	-3.4	20.0	3.4	2.3	-1.2	nt	nt
COc1ccc(NC(=S)N2CCN(Cc3ccco3)CC2)c(OC)c1	i	1.8	3.5	-2.1	23.5*	9.9	3.4	13.6*
COc1cccc(/C=C/C(=O)Nc2cccc(C(C)=O)c2)c1OC	i	-0.1	-7.4	0.7	0.5	-12.2	nt	nt
CN1CCN(C2=Cc3ccc(Cl)cc3Sc3ccc(F)cc32)CC1	i	-2.6	-9.7	11.9	28.7*	-10.6	19.1	1.2
COc1cccc(C(=O)/C=C/c2ccc(N3CCCCC3)c([N+](=O)[O-])c2)c1	i	23.5	-7.3	-1.5	29.0*	12.4	86.6*	73.1*
CCc1ccc2[nH]c(=O)c(CN(Cc3ccccc3OC)Cc3nnnn3Cc3ccco3)cc2c1	i	9.0	-19.7	6.5	32.0*	-30.8	5.7	10.3
CC1=NOC(=O)/C1=C\c1ccc(-c2ccc(Br)cc2)o1	i	21.8	-33.6	-7.1	38.2*	3.3	93.3*	105.8*
CCC(=O)Nc1cccc(C(=O)/C=C/c2cc(Br)ccc2OC)c1	i	1.4	-8.4	-0.9	50.6*	-31.2	92.2*	79.0*
O=C(/C=C/c1ccccc1)c1ccc(NC2=NCCCS2)cc1	i	-0.3	-7.7	-2.8	61.6*	-3.5	72.1*	61.6*
SMILES	Myeloid diff 2	DAGLB inh	H9c2 protect	Rtt109 Vps75	ABHD5-PLIN5 inh	sPLA2-III inh	ABHD5 PLIN5 conf	HNF4 counter
CCSc1ccc2c(c1)N(CCCN1CCN(C)CC1)c1ccccc1S2	i	4.3	3.1	17.8	23.9*	6.7	35.7*	8.4
CCOc1ccc(C(C)NC(=O)Nc2ccc(F)cc2F)cc1 (stereo unspecified)	i	-1.6	-2.2	-3.0	3.3	-3.6	nt	nt
COc1ccc(/C=N/NC(=O)c2ccc(CSc3nc(C)cc(C)n3)cc2)cc1O	i	-0.6	3.4	0.4	0.2	-27.9	nt	nt
CC(C)(C)c1nnc(NC(=O)CCn2cnc3ccccc3c2=O)s1	i	0.1	-5.8	-7.4	-0.3	-4.3	nt	nt
Cc1cc(C(=O)OCC(=O)NC(C)c2ccccc2)c(C)o1 (stereo unspecified)	i	-2.7	7.7	-3.0	1.3	-0.1	nt	nt
Cc1ccc(-c2csc(NC(=O)C[n+]3cc(-c4ccccc4)n4c3CCC4)n2)cc1	i	nt	-0.6	nt	14.4	-18.4	nt	nt
O=C1Nc2ccccc2/C1=C/C(=O)c1cccs1	i	1.3	11.6	2.6	31.8*	11.1	57.0*	94.5*
NC(=O)COC(=O)c1cccc2c1-c1ccccc1C2=O	i	-0.1	5.6	-3.9	-1.9	-1.7	nt	nt
CN1CCN(C2Cc3cc(F)ccc3Sc3ccc(Cl)cc32)CC1 (stereo unspecified)	i	-4.0	4.5	0.9	12.9	-22.0	nt	nt
O=Cc1s/c(=N\S(=O)(=O)c2ccccc2)n(CCCCl)c1Cl	?	3.1	-32.9	-12.5	36.9*	-1.6	68.9*	106.9*
Cc1ccc(NCc2nc3ccccc3n2CCOc2ccccc2)cc1	i	-2.7	8.0	0.8	25.5*	2.7	5.7	1.8
COc1ccc(OC(=O)c2cccc([N+](=O)[O-])c2)c(C(=O)/C=C/c2cccs2)c1	i	1.6	7.6	-1.7	41.7*	-5.7	56.7*	52.6*
CC1CC(C)CN(S(=O)(=O)c2ccc(C(=O)Nc3nnc(C4CC4)o3)cc2)C1 (stereo unspecified)	i	4.2	17.7	-3.2	0.7	6.1	nt	nt
COc1ccc2c(c1)CCCN2C(=O)C1CCCN(S(=O)(=O)c2ccc(C)c(C)c2)C1 (stereo unspecified)	nt	nt	nt	nt	nt	-1.6	nt	nt
CCCCOC(=O)/C=C/c1ccc(OC(=O)OC)c(OC(=O)OC)c1	i	5.1	46.4	-7.8	-10.6	-8.7	nt	nt
Cn1ncc(C#N)c1NC(=O)C1CC(c2ccccc2Cl)=NO1 (stereo unspecified)	nt	nt	nt	nt	nt	5.0	nt	nt
